Laboratory results taken from paper PMC7862700, “An all-to-all approach to the identification of sequence-specific readers for epigenetic DNA modifications on cytosine”.

Legend:
Assay in all cases: DAPPL (digital affinity profiling via proximity ligation, sequencing); 10 mM Tris-HCl pH 7.5, 50 mM NaCl, 1 mM DTT, 4% glycerol, room temperature, 30 min; GST-TFs on glutathione beads, 16-mer random dsDNA library, 0.1% formaldehyde crosslink after washing; high values mean tight binding
FLI1 = biological target: T1, FLI1 (Homo sapiens, UniProt Q01543 1-452); conditions: protein: recombinant; tags: N-terminal GST; dsDNA, one strand shown
T1 sequence: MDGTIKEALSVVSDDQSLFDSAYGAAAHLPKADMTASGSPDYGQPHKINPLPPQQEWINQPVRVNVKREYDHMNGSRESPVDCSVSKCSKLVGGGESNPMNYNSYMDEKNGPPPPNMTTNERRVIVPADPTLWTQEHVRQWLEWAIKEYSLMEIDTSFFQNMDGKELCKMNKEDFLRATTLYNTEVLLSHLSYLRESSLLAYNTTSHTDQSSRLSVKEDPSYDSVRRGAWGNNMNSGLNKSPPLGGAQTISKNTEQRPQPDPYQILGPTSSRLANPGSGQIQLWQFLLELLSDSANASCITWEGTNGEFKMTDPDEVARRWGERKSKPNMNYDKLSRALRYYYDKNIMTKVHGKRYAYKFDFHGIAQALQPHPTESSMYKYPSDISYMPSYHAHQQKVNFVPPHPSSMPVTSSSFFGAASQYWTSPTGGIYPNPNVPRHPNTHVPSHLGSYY
In short: (§1)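 Pools of DNA-barcoded human transcription factors, expressed in yeast as GST fusions on glutathione beads and combined with a tag-only sample, were incubated with 200 nmole of a 16-mer random double-stranded DNA library. Incubation took 30 min at room temperature in Tris/NaCl/DTT/glycerol buffer and was followed by washing, 0.1% formaldehyde crosslinking, proximity ligation (BsaI/T4 ligase, 1 h, 37 °C), PCR amplification and sequencing on an Illumina NextSeq500. Binding signal is the ratio of a hexamer's read frequency for a factor to its frequency for the tag-only sample.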

ELK1 = biological target: T2, ELK1 (Homo sapiens, UniProt P19419 1-428); conditions: protein: recombinant; tags: N-terminal GST; dsDNA, one strand shown
T2 sequence: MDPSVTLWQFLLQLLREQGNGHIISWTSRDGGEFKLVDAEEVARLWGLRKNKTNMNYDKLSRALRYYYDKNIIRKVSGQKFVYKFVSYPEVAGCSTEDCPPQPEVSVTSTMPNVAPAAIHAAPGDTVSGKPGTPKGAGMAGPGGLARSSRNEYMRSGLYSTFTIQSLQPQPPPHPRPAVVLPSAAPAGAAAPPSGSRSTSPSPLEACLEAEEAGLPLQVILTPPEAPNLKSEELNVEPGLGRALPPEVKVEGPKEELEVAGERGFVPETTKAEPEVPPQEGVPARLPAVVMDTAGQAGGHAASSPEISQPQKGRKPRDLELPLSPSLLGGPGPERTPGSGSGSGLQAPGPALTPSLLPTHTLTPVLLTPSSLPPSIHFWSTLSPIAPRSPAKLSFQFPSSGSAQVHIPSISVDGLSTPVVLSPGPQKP
In short: as §1

GABPA = biological target: T3, GABPA (Homo sapiens, UniProt Q06546 1-454); conditions: protein: recombinant; tags: N-terminal GST; dsDNA, one strand shown
T3 sequence: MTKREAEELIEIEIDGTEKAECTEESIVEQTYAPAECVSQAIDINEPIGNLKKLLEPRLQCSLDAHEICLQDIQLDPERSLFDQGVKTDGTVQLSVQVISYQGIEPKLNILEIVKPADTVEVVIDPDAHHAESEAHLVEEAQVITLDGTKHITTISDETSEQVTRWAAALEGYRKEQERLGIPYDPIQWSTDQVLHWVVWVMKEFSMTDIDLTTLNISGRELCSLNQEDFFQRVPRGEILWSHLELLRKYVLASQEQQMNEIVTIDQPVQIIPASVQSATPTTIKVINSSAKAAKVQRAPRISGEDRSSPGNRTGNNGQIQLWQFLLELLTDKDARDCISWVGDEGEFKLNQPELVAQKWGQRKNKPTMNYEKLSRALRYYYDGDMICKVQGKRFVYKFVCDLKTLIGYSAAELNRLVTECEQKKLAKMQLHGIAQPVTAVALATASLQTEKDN
In short: as §1

ERG = biological target: T4, ERG (Homo sapiens, UniProt P11308 1-479); conditions: protein: recombinant; tags: N-terminal GST; dsDNA, one strand shown
T4 sequence: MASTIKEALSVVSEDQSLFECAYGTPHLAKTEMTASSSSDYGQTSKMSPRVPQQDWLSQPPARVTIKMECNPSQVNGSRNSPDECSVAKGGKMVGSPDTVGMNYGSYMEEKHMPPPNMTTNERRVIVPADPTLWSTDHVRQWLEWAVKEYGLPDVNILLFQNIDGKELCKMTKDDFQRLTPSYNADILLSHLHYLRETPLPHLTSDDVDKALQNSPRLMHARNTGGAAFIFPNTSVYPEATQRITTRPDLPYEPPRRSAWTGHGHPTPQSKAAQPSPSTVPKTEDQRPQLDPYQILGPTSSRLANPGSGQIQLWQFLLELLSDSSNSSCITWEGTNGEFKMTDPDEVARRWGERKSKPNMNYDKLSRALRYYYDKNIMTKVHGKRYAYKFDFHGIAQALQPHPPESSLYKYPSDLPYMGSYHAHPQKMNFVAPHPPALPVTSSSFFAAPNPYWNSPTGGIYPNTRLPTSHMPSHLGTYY
In short: as §1

ELF1 = ELF1 (Homo sapiens, UniProt P32519 1-619); conditions: protein: recombinant; tags: N-terminal GST; dsDNA, one strand shown
ELF1, sequence (P32519 whole entry): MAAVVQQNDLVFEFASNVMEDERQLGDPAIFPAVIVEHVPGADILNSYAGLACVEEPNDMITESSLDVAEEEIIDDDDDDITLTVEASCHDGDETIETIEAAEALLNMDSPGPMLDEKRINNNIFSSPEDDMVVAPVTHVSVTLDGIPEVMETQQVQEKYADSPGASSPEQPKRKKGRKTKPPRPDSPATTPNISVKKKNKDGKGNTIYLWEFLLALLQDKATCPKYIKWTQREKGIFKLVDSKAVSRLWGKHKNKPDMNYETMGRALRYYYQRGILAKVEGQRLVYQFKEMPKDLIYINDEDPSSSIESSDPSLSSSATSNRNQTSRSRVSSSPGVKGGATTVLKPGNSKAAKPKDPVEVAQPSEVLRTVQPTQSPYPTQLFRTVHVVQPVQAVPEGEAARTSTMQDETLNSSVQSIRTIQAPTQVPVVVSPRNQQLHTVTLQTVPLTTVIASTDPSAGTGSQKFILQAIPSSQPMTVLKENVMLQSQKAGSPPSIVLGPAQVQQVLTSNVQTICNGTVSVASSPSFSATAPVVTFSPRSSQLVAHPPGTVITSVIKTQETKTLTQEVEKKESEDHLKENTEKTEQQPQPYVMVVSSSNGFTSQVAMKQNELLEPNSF
In short: as §1

EHF = biological target: T5, EHF (Homo sapiens, UniProt Q9NZC4 1-300); conditions: protein: recombinant; tags: N-terminal GST; dsDNA, one strand shown
T5 sequence: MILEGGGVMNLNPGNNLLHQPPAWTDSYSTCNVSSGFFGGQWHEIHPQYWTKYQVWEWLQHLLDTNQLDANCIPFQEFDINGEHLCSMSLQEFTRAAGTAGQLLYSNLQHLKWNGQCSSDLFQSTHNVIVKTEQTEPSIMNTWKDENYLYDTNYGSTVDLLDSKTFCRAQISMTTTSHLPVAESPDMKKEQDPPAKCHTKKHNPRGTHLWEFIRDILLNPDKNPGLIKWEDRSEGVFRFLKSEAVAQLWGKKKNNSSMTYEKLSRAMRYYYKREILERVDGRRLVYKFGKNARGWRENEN
In short: as §1

SPI1 = SPI1 (Homo sapiens, UniProt P17947 1-270); conditions: protein: recombinant; tags: N-terminal GST; dsDNA, one strand shown
In short: as §1

SPIB = SPIB (Homo sapiens, UniProt Q01892 1-262); conditions: protein: recombinant; tags: N-terminal GST; dsDNA, one strand shown
SPIB, sequence (Q01892 whole entry): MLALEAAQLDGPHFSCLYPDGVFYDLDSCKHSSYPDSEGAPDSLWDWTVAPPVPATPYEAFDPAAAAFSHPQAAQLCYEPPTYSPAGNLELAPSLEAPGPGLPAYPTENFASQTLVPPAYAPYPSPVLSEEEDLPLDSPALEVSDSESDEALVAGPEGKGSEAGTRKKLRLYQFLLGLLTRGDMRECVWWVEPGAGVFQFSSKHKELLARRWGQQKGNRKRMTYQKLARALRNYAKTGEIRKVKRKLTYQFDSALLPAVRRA
In short: as §1

ELK3 = biological target: T6, ELK3 (Homo sapiens, UniProt P41970 1-407); conditions: protein: recombinant; tags: N-terminal GST; dsDNA, one strand shown
T6 sequence: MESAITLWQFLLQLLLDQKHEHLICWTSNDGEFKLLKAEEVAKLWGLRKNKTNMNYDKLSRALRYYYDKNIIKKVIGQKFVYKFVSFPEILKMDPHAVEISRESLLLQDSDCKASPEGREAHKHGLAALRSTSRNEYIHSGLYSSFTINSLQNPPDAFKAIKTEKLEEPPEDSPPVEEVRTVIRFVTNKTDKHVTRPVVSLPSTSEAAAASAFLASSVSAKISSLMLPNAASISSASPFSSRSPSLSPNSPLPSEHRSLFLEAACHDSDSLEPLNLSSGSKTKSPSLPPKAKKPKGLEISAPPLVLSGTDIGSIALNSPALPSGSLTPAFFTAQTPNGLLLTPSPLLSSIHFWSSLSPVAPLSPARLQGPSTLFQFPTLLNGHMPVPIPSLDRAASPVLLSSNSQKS
In short: as §1

FEV = biological target: T7, FEV (Homo sapiens, UniProt Q99581 1-238); conditions: protein: recombinant; tags: N-terminal GST; dsDNA, one strand shown
T7 sequence: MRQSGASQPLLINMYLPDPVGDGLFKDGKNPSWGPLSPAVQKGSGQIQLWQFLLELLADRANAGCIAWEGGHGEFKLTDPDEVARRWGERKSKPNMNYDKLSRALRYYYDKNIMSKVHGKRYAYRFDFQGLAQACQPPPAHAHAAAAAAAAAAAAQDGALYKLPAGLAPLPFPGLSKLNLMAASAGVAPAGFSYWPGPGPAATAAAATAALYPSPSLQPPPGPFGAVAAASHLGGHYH
In short: as §1

ETV5 = ETV5 (Homo sapiens, UniProt P41161 1-510); conditions: protein: recombinant; tags: N-terminal GST; dsDNA, one strand shown
ETV5, sequence (P41161 whole entry): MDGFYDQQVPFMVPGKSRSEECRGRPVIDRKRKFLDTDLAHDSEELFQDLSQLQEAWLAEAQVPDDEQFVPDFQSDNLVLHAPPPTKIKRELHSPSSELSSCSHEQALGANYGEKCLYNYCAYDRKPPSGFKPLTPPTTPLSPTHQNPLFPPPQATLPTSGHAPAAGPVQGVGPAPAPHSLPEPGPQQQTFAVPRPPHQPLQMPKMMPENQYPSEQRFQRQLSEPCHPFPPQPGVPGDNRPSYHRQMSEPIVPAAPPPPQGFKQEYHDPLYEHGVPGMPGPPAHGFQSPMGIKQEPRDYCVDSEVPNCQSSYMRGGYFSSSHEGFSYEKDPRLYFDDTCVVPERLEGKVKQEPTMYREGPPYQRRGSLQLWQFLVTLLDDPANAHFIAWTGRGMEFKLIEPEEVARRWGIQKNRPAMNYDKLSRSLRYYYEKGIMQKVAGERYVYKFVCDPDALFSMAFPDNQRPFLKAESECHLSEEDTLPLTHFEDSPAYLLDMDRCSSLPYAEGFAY
In short: as §1

HSF1 = HSF1 (Homo sapiens, UniProt Q00613 1-529); conditions: protein: recombinant; tags: N-terminal GST; chain copies: 3; dsDNA, one strand shown
HSF1, sequence (Q00613 whole entry): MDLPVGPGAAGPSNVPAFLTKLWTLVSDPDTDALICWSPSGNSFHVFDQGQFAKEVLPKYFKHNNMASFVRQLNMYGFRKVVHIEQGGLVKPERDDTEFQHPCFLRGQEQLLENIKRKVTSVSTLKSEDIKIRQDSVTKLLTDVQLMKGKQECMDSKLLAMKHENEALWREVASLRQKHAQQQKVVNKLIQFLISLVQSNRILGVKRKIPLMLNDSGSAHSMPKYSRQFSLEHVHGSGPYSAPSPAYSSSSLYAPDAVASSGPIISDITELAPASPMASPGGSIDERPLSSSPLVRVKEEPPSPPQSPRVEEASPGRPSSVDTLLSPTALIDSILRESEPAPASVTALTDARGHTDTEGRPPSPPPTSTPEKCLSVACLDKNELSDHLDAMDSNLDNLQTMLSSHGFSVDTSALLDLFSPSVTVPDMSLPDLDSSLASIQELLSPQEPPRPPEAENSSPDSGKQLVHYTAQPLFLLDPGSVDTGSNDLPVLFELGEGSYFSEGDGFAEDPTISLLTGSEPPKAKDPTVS
In short: as §1

SPIC = biological target: T8, SPIC (Homo sapiens, UniProt Q8N5J4 1-248); conditions: protein: recombinant; tags: N-terminal GST; dsDNA, one strand shown
T8 sequence: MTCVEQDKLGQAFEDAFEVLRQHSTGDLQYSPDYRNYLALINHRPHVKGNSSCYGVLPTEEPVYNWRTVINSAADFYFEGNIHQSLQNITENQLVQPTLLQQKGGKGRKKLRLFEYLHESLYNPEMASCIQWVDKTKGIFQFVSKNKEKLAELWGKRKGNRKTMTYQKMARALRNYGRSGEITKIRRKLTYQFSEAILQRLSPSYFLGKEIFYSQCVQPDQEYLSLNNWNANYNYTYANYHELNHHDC
In short: as §1

ELF4 = ELF4 (Homo sapiens, UniProt Q99607 1-663); conditions: protein: recombinant; tags: N-terminal GST; dsDNA, one strand shown
ELF4, sequence (Q99607 whole entry): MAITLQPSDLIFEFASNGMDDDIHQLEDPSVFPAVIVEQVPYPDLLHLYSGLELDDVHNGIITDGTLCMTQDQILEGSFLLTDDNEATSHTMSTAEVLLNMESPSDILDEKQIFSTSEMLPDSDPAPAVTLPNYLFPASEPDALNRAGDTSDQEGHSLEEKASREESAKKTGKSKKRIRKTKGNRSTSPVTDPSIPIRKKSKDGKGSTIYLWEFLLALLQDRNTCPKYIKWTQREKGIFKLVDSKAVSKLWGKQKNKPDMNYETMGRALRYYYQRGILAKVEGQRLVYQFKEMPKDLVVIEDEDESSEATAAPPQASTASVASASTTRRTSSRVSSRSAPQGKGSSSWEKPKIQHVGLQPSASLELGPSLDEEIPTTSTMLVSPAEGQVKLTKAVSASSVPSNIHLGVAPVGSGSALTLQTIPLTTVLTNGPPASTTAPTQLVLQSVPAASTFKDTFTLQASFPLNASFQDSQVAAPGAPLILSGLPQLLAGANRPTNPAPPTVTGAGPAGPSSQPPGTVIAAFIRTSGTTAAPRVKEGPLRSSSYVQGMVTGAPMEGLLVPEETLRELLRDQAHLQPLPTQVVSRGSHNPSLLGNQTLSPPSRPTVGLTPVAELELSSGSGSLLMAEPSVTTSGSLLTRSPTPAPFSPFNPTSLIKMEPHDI
In short: as §1

ELK4 = biological target: T9, ELK4 (Homo sapiens, UniProt P28324-2 1-405); conditions: protein: recombinant; tags: N-terminal GST; dsDNA, one strand shown
T9 sequence: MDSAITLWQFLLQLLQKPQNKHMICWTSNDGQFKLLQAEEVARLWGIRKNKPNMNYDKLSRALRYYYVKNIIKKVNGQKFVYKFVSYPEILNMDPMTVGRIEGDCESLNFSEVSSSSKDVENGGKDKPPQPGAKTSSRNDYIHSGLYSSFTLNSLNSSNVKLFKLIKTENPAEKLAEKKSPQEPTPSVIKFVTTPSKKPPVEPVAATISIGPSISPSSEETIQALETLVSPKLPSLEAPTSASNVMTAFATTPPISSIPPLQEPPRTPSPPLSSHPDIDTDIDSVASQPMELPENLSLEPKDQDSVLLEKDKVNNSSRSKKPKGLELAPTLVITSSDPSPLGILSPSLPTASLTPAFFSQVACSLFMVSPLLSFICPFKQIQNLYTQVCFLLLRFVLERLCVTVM
In short: as §1

ETV2 = biological target: T10, ETV2 (Homo sapiens, UniProt O00321 1-342); conditions: protein: recombinant; tags: N-terminal GST; dsDNA, one strand shown
T10 sequence: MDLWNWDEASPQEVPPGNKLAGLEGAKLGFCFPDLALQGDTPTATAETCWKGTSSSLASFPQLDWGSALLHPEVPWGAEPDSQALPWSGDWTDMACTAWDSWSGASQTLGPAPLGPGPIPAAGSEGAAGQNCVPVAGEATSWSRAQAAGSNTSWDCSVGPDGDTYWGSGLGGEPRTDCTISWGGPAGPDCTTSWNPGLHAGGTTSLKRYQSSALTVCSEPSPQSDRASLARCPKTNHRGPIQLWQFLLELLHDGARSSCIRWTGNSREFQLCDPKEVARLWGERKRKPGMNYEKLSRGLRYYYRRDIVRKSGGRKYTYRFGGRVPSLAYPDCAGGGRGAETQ
In short: as §1

ELF3 = biological target: T11, ELF3 (Homo sapiens, UniProt P78545 1-371); conditions: protein: recombinant; tags: N-terminal GST; dsDNA, one strand shown
T11 sequence: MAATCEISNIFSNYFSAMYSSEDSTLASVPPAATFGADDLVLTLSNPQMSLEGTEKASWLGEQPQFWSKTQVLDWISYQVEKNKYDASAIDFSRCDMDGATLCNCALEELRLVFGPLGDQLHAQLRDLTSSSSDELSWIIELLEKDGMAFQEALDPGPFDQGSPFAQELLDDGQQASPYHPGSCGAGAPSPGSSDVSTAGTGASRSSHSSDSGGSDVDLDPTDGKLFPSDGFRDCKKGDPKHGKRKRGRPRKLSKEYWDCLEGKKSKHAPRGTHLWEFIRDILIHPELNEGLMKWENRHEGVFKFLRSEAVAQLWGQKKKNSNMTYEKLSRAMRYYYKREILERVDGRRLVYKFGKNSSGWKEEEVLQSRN
In short: as §1

CRX = CRX (Homo sapiens, UniProt O43186 1-299); conditions: protein: recombinant; tags: N-terminal GST; dsDNA, one strand shown
CRX, sequence (O43186 whole entry): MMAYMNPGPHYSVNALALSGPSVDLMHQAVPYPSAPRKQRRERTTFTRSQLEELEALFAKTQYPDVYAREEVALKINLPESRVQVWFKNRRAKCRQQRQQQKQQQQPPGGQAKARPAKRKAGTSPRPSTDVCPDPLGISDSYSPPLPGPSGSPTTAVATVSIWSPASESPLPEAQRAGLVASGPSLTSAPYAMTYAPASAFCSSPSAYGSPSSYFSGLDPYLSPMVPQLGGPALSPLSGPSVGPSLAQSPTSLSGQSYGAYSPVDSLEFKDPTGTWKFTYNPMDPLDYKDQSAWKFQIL
In short: as §1

ETV1 = ETV1 (Homo sapiens, UniProt P50549 1-477); conditions: protein: recombinant; tags: N-terminal GST; dsDNA, one strand shown
ETV1, sequence (P50549 whole entry): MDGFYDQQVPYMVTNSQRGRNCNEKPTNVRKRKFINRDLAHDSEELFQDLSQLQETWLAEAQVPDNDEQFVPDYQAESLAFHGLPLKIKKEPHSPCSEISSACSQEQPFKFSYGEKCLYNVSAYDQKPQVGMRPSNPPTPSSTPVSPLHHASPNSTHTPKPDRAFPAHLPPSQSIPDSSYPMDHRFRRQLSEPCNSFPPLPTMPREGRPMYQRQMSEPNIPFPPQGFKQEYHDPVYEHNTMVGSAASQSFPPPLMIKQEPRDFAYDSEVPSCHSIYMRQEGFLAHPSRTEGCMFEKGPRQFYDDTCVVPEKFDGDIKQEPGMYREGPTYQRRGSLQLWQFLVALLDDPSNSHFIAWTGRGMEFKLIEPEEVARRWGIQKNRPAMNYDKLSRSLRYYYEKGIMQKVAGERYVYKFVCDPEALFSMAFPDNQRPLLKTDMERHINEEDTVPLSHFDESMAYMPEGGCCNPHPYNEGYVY
In short: as §1

ACTTTC
binding signal (FLI1): 1.55 fold enrichment (6-mer frequency, TF over GST control)
binding signal (ELK1): 1.65 fold enrichment (6-mer frequency, TF over GST control)
binding signal (GABPA): 1.59 fold enrichment (6-mer frequency, TF over GST control)
binding signal (ERG): 1.46 fold enrichment (6-mer frequency, TF over GST control)
binding signal (ELF1): 1.63 fold enrichment (6-mer frequency, TF over GST control)
binding signal (EHF): 1.59 fold enrichment (6-mer frequency, TF over GST control)
binding signal (SPI1): 1.66 fold enrichment (6-mer frequency, TF over GST control)
binding signal (SPIB): 1.7 fold enrichment (6-mer frequency, TF over GST control)
binding signal (ELK3): 1.62 fold enrichment (6-mer frequency, TF over GST control)
binding signal (FEV): 1.49 fold enrichment (6-mer frequency, TF over GST control)
binding signal (ETV5): 1.65 fold enrichment (6-mer frequency, TF over GST control)
binding signal (HSF1): 2.49 fold enrichment (6-mer frequency, TF over GST control)
binding signal (SPIC): 1.6 fold enrichment (6-mer frequency, TF over GST control)
binding signal (ELF4): 1.53 fold enrichment (6-mer frequency, TF over GST control)
binding signal (ELK4): 1.86 fold enrichment (6-mer frequency, TF over GST control)
binding signal (ETV2): 1.62 fold enrichment (6-mer frequency, TF over GST control)
binding signal (ELF3): 1.6 fold enrichment (6-mer frequency, TF over GST control)
binding signal (CRX): 1.63 fold enrichment (6-mer frequency, TF over GST control)
binding signal (ETV1): 1.7 fold enrichment (6-mer frequency, TF over GST control)
